Test results as given in PubChem BioAssay (NCI).
The panel holds about 83,000 compounds, 20% with a hit somewhere; the sample as a whole holds those more often.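 Negative percent growth values reflect cell death: -40 means 40% of the cells present at the start died, and -100 means all died.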 Unmarked numbers belong to inactive results. The source made the active and inactive calls. How the source made its calls: active means growth percent below 10; inactive means the rest.

System: HL-60(TB) leukemia
Assay: NCI-60 one-dose screen, 48 h (100 = growth as untreated, 0 = no growth, -100 = all killed)
Details: 10 µM unless noted

Structure (SMILES)	growth
COC(=O)c1ccc(CSc2nnc(-c3ccncc3)o2)cc1	95.5%
COc1ccc(/C=C(/C(=O)N2CCN(c3ccc(C)cc3)CC2)c2cc(OC)c(OC)c(OC)c2)cc1N	-24.2% (active)
C(=N/Nc1ncc(-c2cc3cc(-c4ccccc4)ccc3o2)s1)/c1cccs1	96.4%
COc1ccc(-c2nsc3c2NC(=O)CC3c2cccc(OC)c2)cc1 (centres undefined)	6.13% (active)
CCCCCCCCCCC[C@@H](C[C@H]1OC(=O)[C@H]1CCCCCC)OC(=O)[C@@H](CC(C)C)NC=O	-3.28% (active)
COc1cc(-c2nn(-c3cccc(NC(=O)NCCNS(=O)(=O)c4ccc(Cl)cc4)c3)cc2-c2ccncc2)ccc1Cl	1.37% (active)
COc1ccc(C=C2c3ccccc3-c3ccccc32)cc1	23.6%
O=C1C=CC(=O)N1c1ccc(O)cc1	112%
CC(C)OCCCNCC(=O)Nc1ccc(S(=O)(=O)c2ccc(NC(=O)CNCCCOC(C)C)cc2)cc1	82.1%
COc1cc(NC(=O)Nc2cnc(Nc3ccc(N4CCOCC4)cc3)nc2Oc2ccc(C(F)(F)F)cc2)cc(OC)c1	96.4%
OCCc1ccc(Cl)cc1	104%
COc1ccc(-c2nc(Nc3ccc(-c4nc5ccccc5[nH]4)cc3)nc(N3CCOCC3)n2)cc1	-46% (active)
CCOC(=O)C1=C(C)N=C2Sc3cccc(OC)c3N2[C@H]1c1ccccn1	105%
C=C1C(=O)O[C@H]2[C@H]1CC/C(COC(=O)CCSSCCC(=O)OC/C1=C/CC[C@@]3(C)O[C@H]3[C@H]3OC(=O)C(=C)[C@@H]3CC1)=C\CC[C@@]1(C)O[C@@H]21	-47.9% (active)
COc1cc(-c2nn(-c3cccc(NC(=O)CCN4CCN(C)CC4)c3)cc2-c2ccncc2)ccc1Cl	-24.5% (active)
COc1cc2nccc(Oc3ccc(NC(=O)Nc4cc(C)on4)c(Cl)c3)c2cc1OC	9.48% (active)
O=C(/C=C(/C=C/c1csc2ccccc12)OB(F)F)/C=C/c1csc2ccccc12	2.68% (active)

Structure (SMILES)	growth
N#C/C(=C/C=C/c1ccccc1)S(=O)c1ccccc1 (centres undefined)	-16.5% (active)
Cc1ccc(Cl)cc1N1CCN(C(=O)[C@@H]2C[C@@H]2c2ccc(F)cc2)CC1	69.9%
O=C(O)CCC(NC(=O)OCc1ccccc1)C(=O)O (centres undefined)	108%
COc1cc(C2=C(c3cn(C)c4ccccc34)COC2=O)cc(OC)c1OC	-1.28% (active)
CSc1cccc([N+](=O)[O-])c1	91.7%
O=[P@@]1(c2ccccc2)O[C@H](COCc2ccccc2)[C@@H](OCc2ccccc2)[C@H](OCc2ccccc2)[C@H]1O	98.5%
c1ccc2c(Nc3cccc4ccccc34)cccc2c1	18.9%
COc1ccc(Cl)cc1Nc1nc(C(F)(F)F)ccc1C(=O)NN	23.3%
Nc1c(C(=O)Nc2cccc(Br)c2)sc2nc3c(cc12)C(=O)CCC3	49.7%
BrCCCc1n(Cc2ccc3ccccc3c2)c2ccccc2[n+]1Cc1ccc2ccccc2c1	-54.9% (active)
CCC(C)[C@H](NC(C)=O)C(=O)N[C@@H](CCCNC(=N)N)C(=O)N[C@@H](CCCCN)C(=O)N[C@@H](CC1CCC(O)CC1)C(=O)NC(C(=O)N[C@@H](CCSC)C(=O)N[C@@H](CCCNC(=N)N)C(=O)N[C@@]1(C)CCC/C=C\CCC[C@@](C)(C(=O)NC(C(=O)N[C@@H](CCC(=O)O)C(=O)N[C@@H](CC(C)C)C(=O)N[C@H](C(=O)N[C@@H](CCC(=O)O)C(N)=O)C(C)C)[C@@H](C)O)NC(=O)[C@H](CCC(N)=O)NC(=O)[C@H](CC(C)C)NC(=O)[C@H](CC(C)C)NC1=O)[C@@H](C)O (some centres undefined)	97.3%
COc1cc(C)cc2oc3oc(=O)c(-c4csc(-c5cc6ccccc6oc5=O)n4)cc3c(=O)c12	115%
OCC1OC(n2cnc3c(Cl)ncnc32)CC1O (centres undefined)	121%
O=C1c2ccccc2C(=O)C1c1ccc(Br)cc1	105%
NC(=O)c1c(NC(=O)c2ccc3c(c2)OCO3)sc2c1CCC(=O)C2	-58.3% (active)
Cc1ccc2c(c1)sc1nc(-c3c[nH]c4ccccc34)c(Nc3ccccc3)n12	97%
CCc1ccccc1NC(=O)c1sc2nc3c(cc2c1N)CCCC3	2.66% (active)
